# Tests used:
# Assay in all cases: DAPPL (digital affinity profiling via proximity ligation, sequencing); 10 mM Tris-HCl pH 7.5, 50 mM NaCl, 1 mM DTT, 4% glycerol, room temperature, 30 min; GST-TFs on glutathione beads, 16-mer random dsDNA library, 0.1% formaldehyde crosslink after washing; high values mean tight binding
# FLI1 = biological target: T1, FLI1 (Homo sapiens, UniProt Q01543 1-452); details: protein: recombinant; tags: N-terminal GST; dsDNA, one strand shown
# T1 sequence: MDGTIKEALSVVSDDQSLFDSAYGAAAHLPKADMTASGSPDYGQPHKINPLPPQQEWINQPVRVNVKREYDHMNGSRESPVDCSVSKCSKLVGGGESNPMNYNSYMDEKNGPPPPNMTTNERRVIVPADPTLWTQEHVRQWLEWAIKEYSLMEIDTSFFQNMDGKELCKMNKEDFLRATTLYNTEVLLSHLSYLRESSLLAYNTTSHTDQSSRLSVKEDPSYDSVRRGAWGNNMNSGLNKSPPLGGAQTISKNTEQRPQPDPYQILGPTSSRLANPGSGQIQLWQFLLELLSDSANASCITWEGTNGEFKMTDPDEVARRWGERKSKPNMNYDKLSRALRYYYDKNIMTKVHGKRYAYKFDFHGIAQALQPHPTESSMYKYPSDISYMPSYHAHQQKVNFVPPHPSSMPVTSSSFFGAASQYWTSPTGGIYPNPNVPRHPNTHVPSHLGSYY
# In short: (§1)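 Binding signal is each hexamer's read frequency for a factor divided by its frequency in the tag-only sample. The factors were GST-fused human transcription factors from yeast, captured on glutathione beads, DNA-barcoded and pooled with that sample. Pools were incubated with 200 nmole of a random double-stranded 16-mer DNA library in Tris/NaCl/DTT/glycerol buffer at room temperature for 30 min, then washed, crosslinked with 0.1% formaldehyde, proximity-ligated with BsaI/T4 ligase (1 h, 37 °C), PCR-amplified and sequenced on an Illumina NextSeq500.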
# ELK1 = biological target: T2, ELK1 (Homo sapiens, UniProt P19419 1-428); details: protein: recombinant; tags: N-terminal GST; dsDNA, one strand shown
# T2 sequence: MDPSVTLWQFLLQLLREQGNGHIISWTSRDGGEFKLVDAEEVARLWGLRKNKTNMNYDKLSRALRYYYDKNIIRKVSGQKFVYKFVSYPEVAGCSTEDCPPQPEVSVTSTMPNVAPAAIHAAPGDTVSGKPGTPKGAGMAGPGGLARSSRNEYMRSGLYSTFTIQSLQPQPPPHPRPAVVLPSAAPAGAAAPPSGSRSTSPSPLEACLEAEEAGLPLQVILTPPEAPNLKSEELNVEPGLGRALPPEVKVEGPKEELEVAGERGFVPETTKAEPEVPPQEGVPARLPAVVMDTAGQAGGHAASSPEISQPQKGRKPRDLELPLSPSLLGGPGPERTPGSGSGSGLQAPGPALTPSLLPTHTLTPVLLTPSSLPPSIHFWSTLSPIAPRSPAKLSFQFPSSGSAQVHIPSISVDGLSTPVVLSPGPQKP
# In short: as §1
# GABPA = biological target: T3, GABPA (Homo sapiens, UniProt Q06546 1-454); details: protein: recombinant; tags: N-terminal GST; dsDNA, one strand shown
# T3 sequence: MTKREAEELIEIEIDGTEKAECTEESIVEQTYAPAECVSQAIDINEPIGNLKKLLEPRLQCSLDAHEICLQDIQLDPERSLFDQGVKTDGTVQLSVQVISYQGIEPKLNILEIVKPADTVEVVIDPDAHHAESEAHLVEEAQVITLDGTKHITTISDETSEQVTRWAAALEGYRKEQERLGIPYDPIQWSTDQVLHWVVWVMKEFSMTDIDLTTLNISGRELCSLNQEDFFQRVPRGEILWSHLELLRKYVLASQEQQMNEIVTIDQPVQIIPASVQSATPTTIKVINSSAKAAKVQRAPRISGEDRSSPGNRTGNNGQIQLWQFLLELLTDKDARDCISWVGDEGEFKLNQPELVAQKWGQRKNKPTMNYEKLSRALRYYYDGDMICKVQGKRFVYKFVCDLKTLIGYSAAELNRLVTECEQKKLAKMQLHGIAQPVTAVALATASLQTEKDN
# In short: as §1
# ERG = biological target: T4, ERG (Homo sapiens, UniProt P11308 1-479); details: protein: recombinant; tags: N-terminal GST; dsDNA, one strand shown
# T4 sequence: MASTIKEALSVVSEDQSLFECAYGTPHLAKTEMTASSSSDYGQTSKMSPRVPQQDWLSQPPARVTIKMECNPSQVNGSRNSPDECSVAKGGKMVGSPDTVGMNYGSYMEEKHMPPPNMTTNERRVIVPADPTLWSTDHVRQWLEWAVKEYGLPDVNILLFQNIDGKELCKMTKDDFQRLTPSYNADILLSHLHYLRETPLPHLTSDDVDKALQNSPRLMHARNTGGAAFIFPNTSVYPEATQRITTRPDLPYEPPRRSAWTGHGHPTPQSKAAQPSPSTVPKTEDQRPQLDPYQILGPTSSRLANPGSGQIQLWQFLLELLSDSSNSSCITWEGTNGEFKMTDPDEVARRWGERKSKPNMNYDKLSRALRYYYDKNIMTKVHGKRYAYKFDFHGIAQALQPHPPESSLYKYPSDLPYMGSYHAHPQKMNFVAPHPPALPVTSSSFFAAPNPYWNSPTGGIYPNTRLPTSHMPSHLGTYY
# In short: as §1
# ELF1 = ELF1 (Homo sapiens, UniProt P32519 1-619); details: protein: recombinant; tags: N-terminal GST; dsDNA, one strand shown
# In short: as §1
# EHF = biological target: T5, EHF (Homo sapiens, UniProt Q9NZC4 1-300); details: protein: recombinant; tags: N-terminal GST; dsDNA, one strand shown
# T5 sequence: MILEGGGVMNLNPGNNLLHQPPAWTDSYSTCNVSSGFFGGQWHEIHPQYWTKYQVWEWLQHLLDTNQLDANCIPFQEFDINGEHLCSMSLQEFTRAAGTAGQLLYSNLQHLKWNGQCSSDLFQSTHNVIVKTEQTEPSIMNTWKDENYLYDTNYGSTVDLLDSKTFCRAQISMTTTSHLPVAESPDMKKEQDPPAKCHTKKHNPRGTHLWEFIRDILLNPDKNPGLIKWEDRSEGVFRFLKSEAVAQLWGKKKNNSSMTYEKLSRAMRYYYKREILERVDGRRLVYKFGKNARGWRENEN
# In short: as §1
# SPI1 = SPI1 (Homo sapiens, UniProt P17947 1-270); details: protein: recombinant; tags: N-terminal GST; dsDNA, one strand shown
# In short: as §1
# SPIB = SPIB (Homo sapiens, UniProt Q01892 1-262); details: protein: recombinant; tags: N-terminal GST; dsDNA, one strand shown
# In short: as §1
# ELK3 = biological target: T6, ELK3 (Homo sapiens, UniProt P41970 1-407); details: protein: recombinant; tags: N-terminal GST; dsDNA, one strand shown
# T6 sequence: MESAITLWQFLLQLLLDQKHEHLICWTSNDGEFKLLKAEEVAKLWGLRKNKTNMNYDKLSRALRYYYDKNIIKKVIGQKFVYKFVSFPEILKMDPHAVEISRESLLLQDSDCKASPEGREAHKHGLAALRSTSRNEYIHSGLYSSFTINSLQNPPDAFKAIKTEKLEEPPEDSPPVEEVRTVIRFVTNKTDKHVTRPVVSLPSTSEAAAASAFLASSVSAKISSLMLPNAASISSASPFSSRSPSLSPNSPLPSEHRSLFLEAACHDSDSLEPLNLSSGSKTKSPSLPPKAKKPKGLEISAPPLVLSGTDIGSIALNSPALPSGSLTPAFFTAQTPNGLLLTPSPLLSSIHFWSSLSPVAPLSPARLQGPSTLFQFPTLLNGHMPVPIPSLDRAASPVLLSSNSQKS
# In short: as §1
# FEV = biological target: T7, FEV (Homo sapiens, UniProt Q99581 1-238); details: protein: recombinant; tags: N-terminal GST; dsDNA, one strand shown
# T7 sequence: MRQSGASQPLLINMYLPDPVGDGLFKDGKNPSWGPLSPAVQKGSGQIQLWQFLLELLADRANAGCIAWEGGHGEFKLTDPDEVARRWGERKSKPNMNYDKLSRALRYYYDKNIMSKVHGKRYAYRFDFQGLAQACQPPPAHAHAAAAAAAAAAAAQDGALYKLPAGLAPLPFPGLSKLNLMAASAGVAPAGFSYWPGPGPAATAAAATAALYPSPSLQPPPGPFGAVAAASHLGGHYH
# In short: as §1
# ETV5 = ETV5 (Homo sapiens, UniProt P41161 1-510); details: protein: recombinant; tags: N-terminal GST; dsDNA, one strand shown
# In short: as §1
# HSF1 = HSF1 (Homo sapiens, UniProt Q00613 1-529); details: protein: recombinant; tags: N-terminal GST; chain copies: 3; dsDNA, one strand shown
# In short: as §1
# SPIC = biological target: T8, SPIC (Homo sapiens, UniProt Q8N5J4 1-248); details: protein: recombinant; tags: N-terminal GST; dsDNA, one strand shown
# T8 sequence: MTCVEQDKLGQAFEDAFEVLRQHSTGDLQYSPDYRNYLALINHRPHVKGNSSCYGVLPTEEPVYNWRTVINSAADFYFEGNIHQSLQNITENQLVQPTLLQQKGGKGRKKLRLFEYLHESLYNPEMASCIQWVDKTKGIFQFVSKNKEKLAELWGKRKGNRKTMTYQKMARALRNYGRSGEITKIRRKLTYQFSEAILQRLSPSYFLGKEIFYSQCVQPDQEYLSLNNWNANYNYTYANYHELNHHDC
# In short: as §1
# ELF4 = ELF4 (Homo sapiens, UniProt Q99607 1-663); details: protein: recombinant; tags: N-terminal GST; dsDNA, one strand shown
# In short: as §1
# ELK4 = biological target: T9, ELK4 (Homo sapiens, UniProt P28324-2 1-405); details: protein: recombinant; tags: N-terminal GST; dsDNA, one strand shown
# T9 sequence: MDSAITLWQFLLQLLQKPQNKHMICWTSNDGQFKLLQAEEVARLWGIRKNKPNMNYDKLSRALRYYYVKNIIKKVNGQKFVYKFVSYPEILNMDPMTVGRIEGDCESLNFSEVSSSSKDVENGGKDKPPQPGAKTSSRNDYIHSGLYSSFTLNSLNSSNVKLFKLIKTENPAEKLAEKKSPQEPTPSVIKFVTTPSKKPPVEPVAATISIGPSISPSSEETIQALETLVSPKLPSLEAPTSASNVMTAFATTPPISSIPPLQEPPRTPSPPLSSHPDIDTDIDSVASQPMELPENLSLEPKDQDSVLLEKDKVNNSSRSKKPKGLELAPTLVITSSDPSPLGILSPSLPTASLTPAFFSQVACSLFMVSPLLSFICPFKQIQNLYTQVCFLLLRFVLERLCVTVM
# In short: as §1
# ETV2 = biological target: T10, ETV2 (Homo sapiens, UniProt O00321 1-342); details: protein: recombinant; tags: N-terminal GST; dsDNA, one strand shown
# T10 sequence: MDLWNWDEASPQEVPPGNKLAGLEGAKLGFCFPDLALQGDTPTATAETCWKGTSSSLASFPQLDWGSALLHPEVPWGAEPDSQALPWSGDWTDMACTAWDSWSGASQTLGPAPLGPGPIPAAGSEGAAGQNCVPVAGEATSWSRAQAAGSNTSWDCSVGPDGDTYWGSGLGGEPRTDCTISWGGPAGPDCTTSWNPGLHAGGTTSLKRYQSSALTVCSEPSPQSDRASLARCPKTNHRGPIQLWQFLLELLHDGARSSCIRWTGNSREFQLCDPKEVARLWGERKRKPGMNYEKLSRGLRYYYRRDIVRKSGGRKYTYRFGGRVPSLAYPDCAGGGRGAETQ
# In short: as §1
# ELF3 = biological target: T11, ELF3 (Homo sapiens, UniProt P78545 1-371); details: protein: recombinant; tags: N-terminal GST; dsDNA, one strand shown
# T11 sequence: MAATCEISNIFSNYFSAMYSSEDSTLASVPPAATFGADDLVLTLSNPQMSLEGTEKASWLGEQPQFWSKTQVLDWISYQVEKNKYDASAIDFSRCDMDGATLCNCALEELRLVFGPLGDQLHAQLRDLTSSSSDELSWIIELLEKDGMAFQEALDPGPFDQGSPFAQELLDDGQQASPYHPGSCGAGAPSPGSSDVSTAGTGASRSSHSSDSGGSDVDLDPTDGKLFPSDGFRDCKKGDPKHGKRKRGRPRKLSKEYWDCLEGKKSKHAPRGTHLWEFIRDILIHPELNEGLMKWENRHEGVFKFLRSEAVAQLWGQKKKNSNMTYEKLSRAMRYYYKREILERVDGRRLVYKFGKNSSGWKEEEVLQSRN
# In short: as §1
# CRX = CRX (Homo sapiens, UniProt O43186 1-299); details: protein: recombinant; tags: N-terminal GST; dsDNA, one strand shown
# In short: as §1
# ETV1 = ETV1 (Homo sapiens, UniProt P50549 1-477); details: protein: recombinant; tags: N-terminal GST; dsDNA, one strand shown
# In short: as §1
# Sequence of ELF4 (Q99607 whole entry): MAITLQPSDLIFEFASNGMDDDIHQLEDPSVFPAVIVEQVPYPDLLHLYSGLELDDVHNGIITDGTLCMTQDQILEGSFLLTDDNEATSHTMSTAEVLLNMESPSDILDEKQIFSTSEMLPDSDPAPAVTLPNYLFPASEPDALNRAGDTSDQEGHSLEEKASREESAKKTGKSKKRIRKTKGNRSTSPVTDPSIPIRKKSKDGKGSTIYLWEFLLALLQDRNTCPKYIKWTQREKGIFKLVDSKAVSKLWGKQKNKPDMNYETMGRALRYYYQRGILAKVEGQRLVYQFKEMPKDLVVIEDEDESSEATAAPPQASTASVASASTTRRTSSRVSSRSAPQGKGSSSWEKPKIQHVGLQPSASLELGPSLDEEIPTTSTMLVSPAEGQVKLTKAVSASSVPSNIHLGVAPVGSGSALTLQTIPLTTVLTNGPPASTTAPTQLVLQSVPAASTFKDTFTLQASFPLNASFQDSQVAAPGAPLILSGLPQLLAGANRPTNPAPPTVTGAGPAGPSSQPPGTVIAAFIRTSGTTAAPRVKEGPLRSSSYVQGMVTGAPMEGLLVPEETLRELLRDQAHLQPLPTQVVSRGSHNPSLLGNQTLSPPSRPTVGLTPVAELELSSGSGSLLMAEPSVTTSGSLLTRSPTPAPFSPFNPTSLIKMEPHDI
# Sequence of CRX (O43186 whole entry): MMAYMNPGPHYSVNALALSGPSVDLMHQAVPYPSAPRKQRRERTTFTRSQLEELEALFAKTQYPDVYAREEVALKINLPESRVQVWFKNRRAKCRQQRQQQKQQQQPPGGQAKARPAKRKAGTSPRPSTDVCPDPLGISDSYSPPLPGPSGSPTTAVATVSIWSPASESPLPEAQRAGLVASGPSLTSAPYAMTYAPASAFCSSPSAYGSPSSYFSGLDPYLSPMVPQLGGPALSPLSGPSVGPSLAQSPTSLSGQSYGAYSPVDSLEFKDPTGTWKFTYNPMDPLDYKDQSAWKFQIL
# Sequence of SPIB (Q01892 whole entry): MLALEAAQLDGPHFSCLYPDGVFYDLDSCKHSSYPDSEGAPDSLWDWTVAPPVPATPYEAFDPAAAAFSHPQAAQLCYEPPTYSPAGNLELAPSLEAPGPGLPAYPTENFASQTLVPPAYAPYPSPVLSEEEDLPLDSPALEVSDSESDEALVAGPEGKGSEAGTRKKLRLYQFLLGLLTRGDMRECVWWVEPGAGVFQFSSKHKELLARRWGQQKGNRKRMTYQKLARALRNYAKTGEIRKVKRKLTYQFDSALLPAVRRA
# Sequence of ETV5 (P41161 whole entry): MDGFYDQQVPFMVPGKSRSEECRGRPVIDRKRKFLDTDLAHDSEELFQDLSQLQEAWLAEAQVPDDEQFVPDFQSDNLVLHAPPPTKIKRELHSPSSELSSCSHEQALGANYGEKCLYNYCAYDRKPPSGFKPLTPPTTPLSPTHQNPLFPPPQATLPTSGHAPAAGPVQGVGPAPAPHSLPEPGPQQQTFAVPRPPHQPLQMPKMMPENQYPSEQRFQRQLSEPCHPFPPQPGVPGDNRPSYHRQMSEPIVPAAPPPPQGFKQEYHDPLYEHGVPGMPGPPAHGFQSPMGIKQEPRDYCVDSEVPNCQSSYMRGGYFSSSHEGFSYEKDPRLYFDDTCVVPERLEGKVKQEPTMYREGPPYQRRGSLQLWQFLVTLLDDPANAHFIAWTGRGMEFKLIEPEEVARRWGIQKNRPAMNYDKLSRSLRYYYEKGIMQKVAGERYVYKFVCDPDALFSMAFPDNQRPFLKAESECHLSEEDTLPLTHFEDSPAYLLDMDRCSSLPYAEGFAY
# Sequence of HSF1 (Q00613 whole entry): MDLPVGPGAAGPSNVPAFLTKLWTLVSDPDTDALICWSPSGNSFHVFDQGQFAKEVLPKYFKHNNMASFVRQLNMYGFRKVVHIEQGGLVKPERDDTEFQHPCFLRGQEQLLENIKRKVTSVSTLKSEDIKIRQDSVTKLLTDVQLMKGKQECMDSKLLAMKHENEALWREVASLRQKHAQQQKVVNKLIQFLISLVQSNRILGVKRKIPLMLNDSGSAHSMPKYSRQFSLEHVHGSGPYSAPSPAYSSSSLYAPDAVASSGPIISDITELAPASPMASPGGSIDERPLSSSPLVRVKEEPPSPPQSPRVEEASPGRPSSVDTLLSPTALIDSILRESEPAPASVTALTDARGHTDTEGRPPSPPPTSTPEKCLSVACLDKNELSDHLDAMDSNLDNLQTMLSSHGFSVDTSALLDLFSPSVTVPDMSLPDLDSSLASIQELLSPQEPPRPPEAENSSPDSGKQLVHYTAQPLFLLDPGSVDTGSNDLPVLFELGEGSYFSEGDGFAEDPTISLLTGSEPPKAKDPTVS
# Sequence of ETV1 (P50549 whole entry): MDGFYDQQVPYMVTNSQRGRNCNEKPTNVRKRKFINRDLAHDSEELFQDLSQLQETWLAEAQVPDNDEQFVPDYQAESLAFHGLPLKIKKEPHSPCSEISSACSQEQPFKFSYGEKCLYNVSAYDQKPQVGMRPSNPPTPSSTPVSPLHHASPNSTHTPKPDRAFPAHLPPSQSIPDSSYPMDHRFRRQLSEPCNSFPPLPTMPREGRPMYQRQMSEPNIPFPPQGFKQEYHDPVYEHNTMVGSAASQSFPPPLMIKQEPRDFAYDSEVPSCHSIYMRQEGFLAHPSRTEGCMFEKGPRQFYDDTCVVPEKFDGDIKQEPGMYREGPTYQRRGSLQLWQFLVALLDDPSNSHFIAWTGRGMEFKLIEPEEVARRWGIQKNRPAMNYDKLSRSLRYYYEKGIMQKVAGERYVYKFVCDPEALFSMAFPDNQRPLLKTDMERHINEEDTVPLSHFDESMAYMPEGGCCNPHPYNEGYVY
# Sequence of ELF1 (P32519 whole entry): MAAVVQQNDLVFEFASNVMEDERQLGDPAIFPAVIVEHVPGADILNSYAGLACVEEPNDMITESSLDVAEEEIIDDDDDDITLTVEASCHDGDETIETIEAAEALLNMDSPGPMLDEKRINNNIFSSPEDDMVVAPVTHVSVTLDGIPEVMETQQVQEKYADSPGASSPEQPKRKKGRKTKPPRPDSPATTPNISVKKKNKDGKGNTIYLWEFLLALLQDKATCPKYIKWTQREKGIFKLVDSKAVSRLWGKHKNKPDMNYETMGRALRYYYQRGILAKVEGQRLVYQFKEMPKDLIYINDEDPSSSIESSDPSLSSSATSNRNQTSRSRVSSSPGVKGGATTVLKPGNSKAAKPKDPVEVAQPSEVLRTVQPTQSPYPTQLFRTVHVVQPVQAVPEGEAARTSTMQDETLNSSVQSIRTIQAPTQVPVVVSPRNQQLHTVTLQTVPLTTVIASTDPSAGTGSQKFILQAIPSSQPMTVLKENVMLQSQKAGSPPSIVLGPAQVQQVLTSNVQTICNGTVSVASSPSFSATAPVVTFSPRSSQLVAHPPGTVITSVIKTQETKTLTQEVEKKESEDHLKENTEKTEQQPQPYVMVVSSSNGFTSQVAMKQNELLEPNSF
sequence,measurement,setting,value
CAACTA,binding signal,FLI1,"1.24 fold enrichment (6-mer frequency, TF over GST control)"
same,binding signal,ELK1,"1.31 fold enrichment (6-mer frequency, TF over GST control)"
same,binding signal,GABPA,"1.37 fold enrichment (6-mer frequency, TF over GST control)"
same,binding signal,ERG,"1.3 fold enrichment (6-mer frequency, TF over GST control)"
same,binding signal,ELF1,"1.38 fold enrichment (6-mer frequency, TF over GST control)"
same,binding signal,EHF,"1.27 fold enrichment (6-mer frequency, TF over GST control)"
same,binding signal,SPI1,"1.28 fold enrichment (6-mer frequency, TF over GST control)"
same,binding signal,SPIB,"1.24 fold enrichment (6-mer frequency, TF over GST control)"
same,binding signal,ELK3,"1.25 fold enrichment (6-mer frequency, TF over GST control)"
same,binding signal,FEV,"1.27 fold enrichment (6-mer frequency, TF over GST control)"
same,binding signal,ETV5,"1.26 fold enrichment (6-mer frequency, TF over GST control)"
same,binding signal,HSF1,"1.2 fold enrichment (6-mer frequency, TF over GST control)"
same,binding signal,SPIC,"1.22 fold enrichment (6-mer frequency, TF over GST control)"
same,binding signal,ELF4,"1.31 fold enrichment (6-mer frequency, TF over GST control)"
same,binding signal,ELK4,"1.24 fold enrichment (6-mer frequency, TF over GST control)"
same,binding signal,ETV2,"1.18 fold enrichment (6-mer frequency, TF over GST control)"
same,binding signal,ELF3,"1.32 fold enrichment (6-mer frequency, TF over GST control)"
same,binding signal,CRX,"1.24 fold enrichment (6-mer frequency, TF over GST control)"
same,binding signal,ETV1,"1.24 fold enrichment (6-mer frequency, TF over GST control)"
